# Assay results from PubChem BioAssay (EPA / NIEHS).
# Activity calls are given as the source filed them. Rule for the calls: active = hit-call score of the fitted dose curve at least 0.9, where 1 is the maximum; inactive = score below 0.9.
# Tests used:
# Details in all cases: mRNA level, 48 h; actives raise or lower the signal
# CYP2C9 (gene 1559) = experiment: LTEA_HepaRG_CYP2C9: Life Technologies and Expression Analysis (LTEA) Assay for CYP2C9 using HepaRG (AID 2283484)
# How it was run: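 Eight-point concentration-response (highest 100 uM, half-log dilutions) in HepaRG cells for 48 h; CYP2C9 expression by qRT-PCR normalized to ACTB, GAPDH, POLR2A. Bidirectional fit, DMSO baseline.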
# CYP2E1 (gene 1571) = experiment: LTEA_HepaRG_CYP2E1: Life Technologies and Expression Analysis (LTEA) Assay for CYP2E1 using HepaRG (AID 2283485)
# How it was run: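 Readout is qRT-PCR of CYP2E1 mRNA, normalized to three housekeeping genes and fitted bidirectionally against 0.5% DMSO. HepaRG cells were dosed 48 h at eight concentrations, highest 100 uM with half-log dilutions.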
# CYP4A11 (gene 1579) = experiment: LTEA_HepaRG_CYP4A11: Life Technologies and Expression Analysis (LTEA) Assay for CYP4A11 using HepaRG (AID 2283486)
# How it was run: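 Readout is CYP4A11 transcript level by qRT-PCR, normalized to three housekeeping genes and fitted bidirectionally against 0.5% DMSO. Human HepaRG cells were treated 48 h, in duplicate, with an 8-point half-log series topping at 100 uM.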
# [1] = read-out: Cytochrome P450 3A4 (Homo sapiens) (UniProt P08684); experiment: LTEA_HepaRG_CYP3A4: Life Technologies and Expression Analysis (LTEA) Assay for CYP3A4 using HepaRG (AID 2283487)
# How it was run: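 Differentiated HepaRG cells, plated 48 h, then dosed 48 h in serum-free induction medium with 0.5% DMSO, 8 half-log concentrations up to 100 uM, duplicate. CYP3A4 mRNA by qRT-PCR, normalized to ACTB/GAPDH/POLR2A; bidirectional fit versus DMSO.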
# [2] = read-out: DNA damage-inducible transcript 3 (DDIT3), DDIT3 (gene 1649); experiment: LTEA_HepaRG_DDIT3: Life Technologies and Expression Analysis (LTEA) Assay for DNA damage-inducible transcript 3 (DDIT3) using HepaRG (AID 2283488)
# How it was run: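 Cells are human HepaRG liver cells treated for 48 h with eight half-log concentrations up to 100 uM in 0.5% DMSO. Transcript levels come from qRT-PCR normalized to three housekeeping genes, with activity fitted in both directions relative to vehicle.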
# [3] = read-out: Pro-epidermal growth factor (Homo sapiens) (UniProt P01133); experiment: LTEA_HepaRG_EGF: Life Technologies and Expression Analysis (LTEA) Assay for Epidermal growth factor (EGF) using HepaRG (AID 2283489)
# How it was run: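 EGF transcript measured by Fluidigm TaqMan qRT-PCR with three housekeeping genes for normalization, 48 h after dosing HepaRG cultures in duplicate (top 100 uM, half-log steps, 0.5% DMSO vehicle). Gain or loss relative to DMSO fitted.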
# [4] = read-out: Early growth response protein 1 (EGR1) transcription factor, EGR1 (gene 1958); experiment: LTEA_HepaRG_EGR1: Life Technologies and Expression Analysis (LTEA) Assay for Early growth response protein 1 (EGR1) transcription factor using HepaRG (AID 2283490)
# How it was run: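 EGR1 expression change in human HepaRG after 48 h chemical exposure, assessed by housekeeping-normalized qRT-PCR; concentration-response up to 100 uM, fitted in both directions against DMSO controls.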
# [5] = read-out: Ezrin (EZR), EZR (gene 7430); experiment: LTEA_HepaRG_EZR: Life Technologies and Expression Analysis (LTEA) Assay for Ezrin (EZR) using HepaRG (AID 2283491)
# How it was run: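 EZR transcript levels came from Fluidigm qRT-PCR and were normalized to three housekeeping genes after 48 h chemical exposure of HepaRG cells. Dosing used an 8-point half-log series with a 100 uM top concentration in 0.5% DMSO, tested in duplicate; both directions were fitted versus vehicle.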
# CYP3A5 (gene 1577) = experiment: LTEA_HepaRG_CYP3A5: Life Technologies and Expression Analysis (LTEA) Assay for CYP3A5 using HepaRG (AID 2283493)
# How it was run: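 Human HepaRG hepatic cells receive 48 h chemical treatment at eight concentrations (half-log steps from 100 uM) in 0.5% DMSO. Expression of CYP3A5 is quantified by Fluidigm qRT-PCR and normalized to three reference genes.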
# [6] = read-out: Fatty Acid-Binding Protein 1 (FABP1), FABP1 (gene 2168); experiment: LTEA_HepaRG_FABP1: Life Technologies and Expression Analysis (LTEA) Assay for Fatty Acid-Binding Protein 1 (FABP1) using HepaRG (AID 2283494)
# How it was run: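 Values reflect bidirectional concentration-response fitting of FABP1 mRNA change against 0.5% DMSO controls. Human HepaRG cultures received eight half-log doses (top 100 uM) for 48 h; expression quantified by TaqMan qRT-PCR with housekeeping-gene normalization.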
# [7] = read-out: Cytochrome P450 4A22 (Homo sapiens) (UniProt Q5TCH4); experiment: LTEA_HepaRG_CYP4A22: Life Technologies and Expression Analysis (LTEA) Assay for Cytochrome P450 4A22 (CYP4A22) using HepaRG (AID 2283495)
# How it was run: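 Gene expression measured by qRT-PCR against three housekeeping genes (ACTB, GAPDH, POLR2A), with gain or loss fitted relative to 0.5% DMSO vehicle. HepaRG cultures received 48 h chemical treatment, top concentration 100 uM, half-log steps, duplicate wells.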
# [8] = read-out: Cytochrome P450 7A1 (Homo sapiens) (UniProt P22680); experiment: LTEA_HepaRG_CYP7A1: Life Technologies and Expression Analysis (LTEA) Assay for Cytochrome P450 7A1 (CYP7A1) using HepaRG (AID 2283496)
# How it was run: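 HepaRG, 48 h exposure, 8-pt half-log series from 100 uM, 0.5% DMSO vehicle, duplicates. Readout: TaqMan qRT-PCR mRNA vs three housekeeping genes; bidirectional curve fit against DMSO baseline.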
# [9] = read-out: Glutathione S-Transferase (GSTA2), GSTA2 (gene 2939); experiment: LTEA_HepaRG_GSTA2: Life Technologies and Expression Analysis (LTEA) Assay for Glutathione S-Transferase (GSTA2) using HepaRG (AID 2283497)
# How it was run: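 Oxidative-stress marker GSTA2 is quantified by TaqMan qRT-PCR in HepaRG cultures treated 48 h across an eight-point range to 100 uM. Expression is normalized to endogenous controls and compared with 0.5% DMSO vehicle.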
# [10] = read-out: Glutamate-cysteine ligase catalytic (GCLC), GCLC (gene 2729); experiment: LTEA_HepaRG_GCLC: Life Technologies and Expression Analysis (LTEA) Assay for Glutamate-cysteine ligase catalytic (GCLC) using HepaRG (AID 2283498)
# How it was run: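 Oxidative-stress marker GCLC is measured as mRNA change in human HepaRG liver cells after 48 h chemical treatment in 0.5% DMSO, eight concentrations from 100 uM. Activity is fitted bidirectionally against vehicle.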
# [11] = read-out: growth arrest and DNA damage 45 (GADD45G), GADD45G (gene 10912); experiment: LTEA_HepaRG_GADD45G: Life Technologies and Expression Analysis (LTEA) Assay for growth arrest and DNA damage 45 (GADD45G) using HepaRG (AID 2283499)
# How it was run: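 GADD45G transcript level by qRT-PCR (housekeeping-normalized: ACTB, GAPDH, POLR2A) after 48 h chemical treatment of a single HepaRG lot in serum-free induction medium; eight-point half-log series up to 100 uM in 0.5% DMSO, duplicates, up- or down-regulation scored.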
# [12] = read-out: Glutamate-cysteine ligase regulatory (GCLM), GCLM (gene 2730); experiment: LTEA_HepaRG_GCLM: Life Technologies and Expression Analysis (LTEA) Assay for Glutamate-cysteine ligase regulatory (GCLM) using HepaRG (AID 2283500)
# How it was run: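 Endpoint is GCLM transcript level by qRT-PCR, normalized to three housekeeping genes, after 48 h chemical exposure of human HepaRG cells (0.5% DMSO vehicle, top 100 uM, half-log dilutions). Fitting was bidirectional relative to DMSO.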
# [13] = read-out: Glutathione S-transferase M3 (GSTM3), GSTM3 (gene 2947); experiment: LTEA_HepaRG_GSTM3: Life Technologies and Expression Analysis (LTEA) Assay for Glutathione S-transferase M3 (GSTM3) using HepaRG (AID 2283501)
# How it was run: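 GSTM3 transcript levels came from Fluidigm TaqMan qRT-PCR normalized to three housekeeping genes, fitted in both directions against DMSO. HepaRG cultures received chemicals for 48 h in serum-free induction medium (0.5% DMSO), 8 half-log concentrations up to 100 uM, duplicate.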
# [14] = read-out: Heat shock 70 kDa protein 1 (HSPA1A), gene 3303; experiment: LTEA_HepaRG_HSPA1A: Life Technologies and Expression Analysis (LTEA) Assay for Heat shock 70 kDa protein 1 (HSPA1A) using HepaRG (AID 2283502)
# How it was run: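 Cells were plated and cultured for 48 h, then switched to serum-free induction medium. Chemicals were added at eight half-log concentrations up to 100 uM for 48 h. RNA was then isolated and HSPA1A measured by qRT-PCR with bidirectional curve fitting against DMSO.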
# [15] = read-out: Hypoxia-inducible factor 1-alpha (Homo sapiens) (UniProt Q16665); experiment: LTEA_HepaRG_HIF1A: Life Technologies and Expression Analysis (LTEA) Assay for Hypoxia-inducible factor 1 (HIF1A) Trancription factor using HepaRG (AID 2283503)
# How it was run: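 HIF1A transcript level read by qRT-PCR (ACTB, GAPDH, POLR2A normalization) after 48 h chemical exposure of HepaRG cultures. Eight half-log concentrations, top 100 uM, 0.5% DMSO vehicle, duplicates; bidirectional curve fit against DMSO baseline.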
# [16] = read-out: Cytochrome P450 3A7 (Homo sapiens) (UniProt P24462); experiment: LTEA_HepaRG_CYP3A7: Life Technologies and Expression Analysis (LTEA) Assay for CYP3A7 using HepaRG (AID 2283492)
# How it was run: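 CYP3A7 transcript measured by qRT-PCR (ACTB, GAPDH, POLR2A normalization) after 48 h chemical exposure of HepaRG cells in duplicate. Eight half-log concentrations, maximum 100 uM, 0.5% DMSO vehicle; bidirectional curve fitting against DMSO baseline.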
# Chain of Cytochrome P450 3A4 (Homo sapiens) (P08684 whole entry, looked up): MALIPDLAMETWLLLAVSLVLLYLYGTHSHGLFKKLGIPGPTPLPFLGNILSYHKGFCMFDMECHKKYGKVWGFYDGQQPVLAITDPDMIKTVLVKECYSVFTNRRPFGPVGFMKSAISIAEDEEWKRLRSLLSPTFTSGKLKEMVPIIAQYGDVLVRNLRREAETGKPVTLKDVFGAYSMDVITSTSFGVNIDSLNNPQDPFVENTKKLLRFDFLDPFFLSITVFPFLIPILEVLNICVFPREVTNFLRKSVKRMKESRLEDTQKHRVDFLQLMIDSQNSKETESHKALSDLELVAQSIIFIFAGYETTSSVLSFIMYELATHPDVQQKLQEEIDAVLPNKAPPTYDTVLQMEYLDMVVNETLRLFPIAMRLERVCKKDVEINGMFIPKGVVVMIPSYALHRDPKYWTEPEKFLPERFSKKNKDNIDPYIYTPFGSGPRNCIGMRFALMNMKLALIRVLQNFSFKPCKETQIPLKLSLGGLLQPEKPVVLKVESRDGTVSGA
# Chain of Hypoxia-inducible factor 1-alpha (Homo sapiens) (Q16665 whole entry, looked up): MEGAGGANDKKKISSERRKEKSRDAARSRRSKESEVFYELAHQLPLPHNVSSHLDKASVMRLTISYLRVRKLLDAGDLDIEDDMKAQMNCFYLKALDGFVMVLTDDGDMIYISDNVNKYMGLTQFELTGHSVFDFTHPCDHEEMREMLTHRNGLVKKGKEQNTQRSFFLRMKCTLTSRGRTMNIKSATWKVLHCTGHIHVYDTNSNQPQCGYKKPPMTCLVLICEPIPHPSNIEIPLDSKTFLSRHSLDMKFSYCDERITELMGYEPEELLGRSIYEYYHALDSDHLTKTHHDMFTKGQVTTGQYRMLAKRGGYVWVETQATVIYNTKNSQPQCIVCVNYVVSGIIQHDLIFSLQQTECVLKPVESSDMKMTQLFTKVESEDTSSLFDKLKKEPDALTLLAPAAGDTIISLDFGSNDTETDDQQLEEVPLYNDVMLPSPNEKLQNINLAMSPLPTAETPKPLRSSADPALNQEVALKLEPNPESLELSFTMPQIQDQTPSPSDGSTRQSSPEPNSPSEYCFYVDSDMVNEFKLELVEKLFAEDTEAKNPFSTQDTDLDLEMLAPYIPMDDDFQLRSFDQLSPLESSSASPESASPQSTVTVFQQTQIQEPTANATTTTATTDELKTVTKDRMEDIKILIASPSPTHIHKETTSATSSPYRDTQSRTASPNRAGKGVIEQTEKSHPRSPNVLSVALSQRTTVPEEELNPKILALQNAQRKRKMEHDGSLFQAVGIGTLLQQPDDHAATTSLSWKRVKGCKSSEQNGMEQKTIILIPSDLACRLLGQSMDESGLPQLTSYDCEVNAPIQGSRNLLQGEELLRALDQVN
# Chain of Cytochrome P450 3A7 (Homo sapiens) (P24462 whole entry, looked up): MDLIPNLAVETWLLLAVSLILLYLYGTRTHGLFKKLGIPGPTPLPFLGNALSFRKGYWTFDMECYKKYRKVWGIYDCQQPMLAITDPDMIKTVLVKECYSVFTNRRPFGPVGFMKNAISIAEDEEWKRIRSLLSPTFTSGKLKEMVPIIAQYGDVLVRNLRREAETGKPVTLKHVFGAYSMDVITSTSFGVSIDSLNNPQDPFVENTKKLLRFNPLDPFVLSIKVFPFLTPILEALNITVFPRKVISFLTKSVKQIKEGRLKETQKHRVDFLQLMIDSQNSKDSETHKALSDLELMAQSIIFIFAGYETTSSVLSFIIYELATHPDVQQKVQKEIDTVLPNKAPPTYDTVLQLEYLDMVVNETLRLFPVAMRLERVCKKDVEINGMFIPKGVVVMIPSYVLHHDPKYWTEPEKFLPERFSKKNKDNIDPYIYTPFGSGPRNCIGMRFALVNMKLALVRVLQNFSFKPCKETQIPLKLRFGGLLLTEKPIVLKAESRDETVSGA
smiles,measurement,setting,value
CC(=O)O[C@]1(C(C)=O)CC[C@H]2[C@@H]3C=C(Cl)C4=CC(=O)[C@@H]5C[C@@H]5[C@]4(C)[C@H]3CC[C@@]21C,AC50,CYP2C9 (gene 1559),50 µM (active)
same,AC50,CYP2E1 (gene 1571),36.9 µM (active)
same,outcome,CYP4A11 (gene 1579),inactive
same,AC50,[1],36.5 µM (active)
same,AC50,[2],18.5 µM (active)
same,outcome,[3],inactive
same,outcome,[4],inactive
same,outcome,[5],inactive
same,AC50,CYP3A5 (gene 1577),50 µM (active)
same,AC50,[6],21.7 µM (active)
same,outcome,[7],inactive
same,AC50,[8],59 µM (active)
same,AC50,[9],15.8 µM (active)
same,outcome,[10],inactive
same,AC50,[11],50 µM (active)
same,outcome,[12],inactive
same,outcome,[13],inactive
same,AC50,[14],83.4 µM (active)
CC(C)(C)c1ccccc1,outcome,CYP2C9 (gene 1559),inactive
same,outcome,CYP2E1 (gene 1571),inactive
same,outcome,CYP4A11 (gene 1579),inactive
same,outcome,[1],inactive
same,outcome,[2],inactive
same,outcome,[3],inactive
same,outcome,[4],inactive
same,outcome,[5],inactive
same,outcome,CYP3A5 (gene 1577),inactive
same,outcome,[6],inactive
same,outcome,[7],inactive
same,outcome,[8],inactive
same,outcome,[9],inactive
same,outcome,[10],inactive
same,outcome,[11],inactive
same,outcome,[12],inactive
same,outcome,[13],inactive
same,outcome,[14],inactive
same,outcome,[15],inactive
Cc1cn([C@H]2C=C[C@@H](CO)O2)c(=O)[nH]c1=O,outcome,CYP2C9 (gene 1559),inactive
same,outcome,CYP2E1 (gene 1571),inactive
same,outcome,CYP4A11 (gene 1579),inactive
same,outcome,[1],inactive
same,outcome,[2],inactive
same,outcome,[3],inactive
same,outcome,[4],inactive
same,outcome,[5],inactive
same,outcome,CYP3A5 (gene 1577),inactive
same,outcome,[6],inactive
same,outcome,[7],inactive
same,outcome,[9],inactive
same,outcome,[10],inactive
same,outcome,[11],inactive
same,outcome,[12],inactive
same,outcome,[13],inactive
same,outcome,[14],inactive
CCCCC(CC)COC(=O)CCCCCCCC(=O)OCC(CC)CCCC (centres undefined),outcome,CYP2C9 (gene 1559),inactive
same,outcome,CYP2E1 (gene 1571),inactive
same,outcome,CYP4A11 (gene 1579),inactive
same,outcome,[1],inactive
same,outcome,[2],inactive
same,outcome,[3],inactive
same,outcome,[4],inactive
same,outcome,[5],inactive
same,outcome,[16],inactive
same,outcome,CYP3A5 (gene 1577),inactive
same,outcome,[6],inactive
same,outcome,[7],inactive
same,outcome,[8],inactive
same,outcome,[9],inactive
same,outcome,[10],inactive
same,outcome,[11],inactive
same,outcome,[12],inactive
same,outcome,[13],inactive
same,outcome,[14],inactive
same,outcome,[15],inactive
